PubChem BioAssay (NCATS)
Results filed as inconclusive are left out. Active and inactive are the calls of the source. Unless noted, calls come from the whole dose curve; as a rule, active = well fitted curve in the direction sought with a large enough effect; inconclusive = small, poorly fitted or top-dose-only effect, or another doubt; inactive = no such curve, though single readings can be large; an effect the other way counts as inactive or inconclusive.

How the values were obtained:
[1] = target: Protein phosphatase 1D (Homo sapiens) (UniProt O15297); assay: RapidFire Mass Spectrometry qHTS Assay for Modulators of WT P53-Induced Phosphatase 1 (WIP1) (AID 1347424);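 note: amount of dephosphorylated VEPPL-S-QETFS peptide product formed by WIP1; series mostly up to about 63 µM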
Sequence of Protein phosphatase 1D (Homo sapiens) (O15297 whole entry, looked up): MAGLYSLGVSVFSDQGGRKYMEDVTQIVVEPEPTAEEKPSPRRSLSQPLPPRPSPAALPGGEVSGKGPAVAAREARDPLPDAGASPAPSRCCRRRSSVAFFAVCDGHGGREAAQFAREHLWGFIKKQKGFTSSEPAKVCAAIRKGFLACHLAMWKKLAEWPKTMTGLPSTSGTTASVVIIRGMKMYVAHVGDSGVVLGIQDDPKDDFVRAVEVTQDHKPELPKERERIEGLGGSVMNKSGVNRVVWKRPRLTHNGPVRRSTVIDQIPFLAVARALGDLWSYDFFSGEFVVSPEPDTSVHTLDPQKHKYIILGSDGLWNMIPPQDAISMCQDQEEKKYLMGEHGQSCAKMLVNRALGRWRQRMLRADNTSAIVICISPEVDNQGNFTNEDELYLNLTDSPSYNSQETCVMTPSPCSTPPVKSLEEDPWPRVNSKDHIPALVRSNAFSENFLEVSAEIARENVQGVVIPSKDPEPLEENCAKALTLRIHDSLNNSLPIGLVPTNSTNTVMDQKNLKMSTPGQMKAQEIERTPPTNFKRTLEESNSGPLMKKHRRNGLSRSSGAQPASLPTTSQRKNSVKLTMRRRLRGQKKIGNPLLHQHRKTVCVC
Summary of the method: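 WIP1 (10 nM final) was preincubated 1 h at room temperature with compounds in Tris-HCl pH 7.5, 30 mM MgCl2, TCEP, EGTA, BSA; 2 uM VEPPL-pS-QETFS phosphopeptide was added for 5 min, quenched with formic acid, and dephosphorylated product quantified by RapidFire MS.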

[2] = target: Protein phosphatase 1D (Homo sapiens) (UniProt O15297); assay: Rhodamine-PBP qHTS Assay for Modulators of WT P53-Induced Phosphatase 1 (WIP1) (AID 1347425)
Summary of the method: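 5 nM WIP1 + 10 uM Rh-PBP, 50 mM Tris pH 7.5, 30 mM MgCl2, 1 mM TCEP, 0.1 mM EGTA, BSA; cpds pinned, 1 hr RT; + 10 uM phosphopeptide; fluorescence 1-min reads x 11 min; delta = f1 - f0.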

[3] = Primary qHTS for inhibitors of La Crosse Virus (LACV) - induced cell death in SH-SY5Y cells (AID 1508616);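 note: top concentration of the series differs between compounds; higher means more rescue of cells from virus-induced death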
Summary of the method: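 Readout was luminescence from ATPLite 1step added after a 6-day LACV infection (0.01 MOI) of SH-SY5Y cells that had received pin-transferred compound 24 hr after seeding.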

[4] = target: Calcium and integrin-binding protein 1 (Homo sapiens) (UniProt Q99828); assay: Primary qHTS for Identification of Calcium Integrin Binding Protein 1 (CIB1) Competitor (AID 1508620);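 note: GST tagged CIB1 binding a fluorescein labelled alphaIIb integrin peptide tracer; top concentration of the series differs between compounds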
Sequence of Calcium and integrin-binding protein 1 (Homo sapiens) (Q99828 whole entry, looked up): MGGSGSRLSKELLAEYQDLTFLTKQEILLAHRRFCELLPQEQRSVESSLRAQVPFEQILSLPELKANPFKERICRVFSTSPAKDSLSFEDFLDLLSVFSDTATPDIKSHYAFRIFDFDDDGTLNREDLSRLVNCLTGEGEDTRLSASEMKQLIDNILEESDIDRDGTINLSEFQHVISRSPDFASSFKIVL
Summary of the method: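 Fluorescence polarization competition: CIB1-GST (1 uM final) preincubated with compound 15 min at room temperature, then FITC-labeled alphaIIb peptide (100 nM final) added for another 15 min. Polarization read at Ex 480/Em 540.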

[5] = Primary qHTS for small molecule stabilizers of the endoplasmic reticulum resident proteome: Secreted ER Calcium Modulated Protein (SERCaMP) assay (AID 1508630)
Summary of the method: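 GLuc-SERCaMP-expressing SH-SY5Y cells, pretreated 16 h with compound, are challenged with thapsigargin to empty ER calcium stores; after 4 h, coelenterazine is added directly to the medium and luminescence is imaged.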

[6] = target: Cytochrome P450 2D6 (Homo sapiens) (UniProt P10635); assay: Cytochrome P450 family 2 subfamily D member 6 (CYP2D6) small molecule antagonists: luciferase biochemical (cell-free) qHTS assay (AID 1645840; active = well fitted curve in the direction sought with a large enough effect in the repeat runs; an effect the other way counts as inactive or inconclusive; note: nearly all actives have a fitted effect of over 55% in size; note: potency is the fitted concentration of half-maximal effect)
Sequence of Cytochrome P450 2D6 (Homo sapiens) (P10635 whole entry, looked up): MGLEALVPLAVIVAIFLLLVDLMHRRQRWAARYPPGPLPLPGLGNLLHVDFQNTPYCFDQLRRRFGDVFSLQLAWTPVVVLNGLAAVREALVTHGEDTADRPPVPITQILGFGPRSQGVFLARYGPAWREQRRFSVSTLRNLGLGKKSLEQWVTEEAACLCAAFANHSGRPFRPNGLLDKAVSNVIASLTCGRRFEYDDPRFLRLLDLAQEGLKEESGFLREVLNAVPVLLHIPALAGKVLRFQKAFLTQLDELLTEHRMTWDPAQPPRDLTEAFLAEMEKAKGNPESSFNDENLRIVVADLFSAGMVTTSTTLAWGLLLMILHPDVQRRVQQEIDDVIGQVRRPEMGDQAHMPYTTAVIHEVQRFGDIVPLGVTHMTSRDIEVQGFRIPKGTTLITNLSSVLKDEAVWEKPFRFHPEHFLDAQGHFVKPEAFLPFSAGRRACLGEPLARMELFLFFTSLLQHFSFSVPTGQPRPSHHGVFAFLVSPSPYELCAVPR
Summary of the method: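 P450-Glo luminescent screen: recombinant CYP2D6 enzyme–proluciferin substrate mix preincubated with compound 10 min at room temperature, then NADPH regeneration added for 1 h at room temperature. Detection reagent added for 20 min; luciferin light read as relative luminescence units.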

[7] = A High-Content qHTS Against Drug Library for the Identification of Small Molecules that Inhibit DYT1 Early Onset Primary Dystonia-Associated Cell Pathology (AID 1645839; calls by dose curve; note: series mostly up to about 46 µM)
Summary of the method: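 Readout: %pathology, the punctate EGFP-TorsinA distribution from imaging, as the primary channel and cell count as the toxicity counterscreen. HEK293 Flp-In cells expressing delE TorsinA were induced with tetracycline and treated with compound for 48 h.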

[8] = target: Cytochrome P450 2C9 (Homo sapiens) (UniProt P11712); assay: Cytochrome P450 family 2 subfamily C member 9 (CYP2C9) small molecule antagonists: luciferase biochemical (cell-free) qHTS assay (AID 1645842; active = well fitted curve in the direction sought with a large enough effect in the repeat runs; an effect the other way counts as inactive or inconclusive; note: nearly all actives have a fitted effect of over 55% in size; note: potency is the fitted concentration of half-maximal effect)
Sequence of Cytochrome P450 2C9 (Homo sapiens) (P11712 whole entry, looked up): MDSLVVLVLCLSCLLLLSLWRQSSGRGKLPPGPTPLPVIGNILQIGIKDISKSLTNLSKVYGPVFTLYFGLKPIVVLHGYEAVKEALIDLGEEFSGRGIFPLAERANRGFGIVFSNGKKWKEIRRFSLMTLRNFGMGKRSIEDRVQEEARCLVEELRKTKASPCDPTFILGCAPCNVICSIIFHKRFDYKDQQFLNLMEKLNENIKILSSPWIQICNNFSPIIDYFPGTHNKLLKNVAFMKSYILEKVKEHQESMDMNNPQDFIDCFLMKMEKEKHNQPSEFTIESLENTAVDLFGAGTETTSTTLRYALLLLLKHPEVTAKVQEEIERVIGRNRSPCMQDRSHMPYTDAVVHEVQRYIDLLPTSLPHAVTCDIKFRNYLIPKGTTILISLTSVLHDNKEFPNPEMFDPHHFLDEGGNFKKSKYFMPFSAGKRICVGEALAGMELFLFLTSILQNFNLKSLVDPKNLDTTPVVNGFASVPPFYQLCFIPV
Summary of the method: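 Luminescence, after 20 min with luciferin detection reagent, reflected CYP2C9 turnover during a 1 h NADPH-driven reaction at 37C. Enzyme-substrate mix contained 0.4% bovine serum albumin and was preincubated with compound 10 min at room temperature.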

[9] = Validation qHTS assay for inhibitors of Activation Induced Cytidine Deaminase (AID): UDG Counterscreen signal (AID 1347427)
Summary of the method: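 Counterscreen read of UDG activity (2 U/mL, 4/3x) in the FRET deamination format with AID (1 uM, 4/3x), DJC20/DJC23 substrates (250 nM, 4x), 4 h at room temperature. NaOH stop, fluorescence at 560 ex/665 em.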

[10] = target: Single-stranded DNA cytosine deaminase (Homo sapiens) (UniProt Q9GZX7); assay: Validation qHTS assay for inhibitors of Activation Induced Cytidine Deaminase (AID): AID signal (AID 1347429)
Sequence of Single-stranded DNA cytosine deaminase (Homo sapiens) (Q9GZX7 whole entry, looked up): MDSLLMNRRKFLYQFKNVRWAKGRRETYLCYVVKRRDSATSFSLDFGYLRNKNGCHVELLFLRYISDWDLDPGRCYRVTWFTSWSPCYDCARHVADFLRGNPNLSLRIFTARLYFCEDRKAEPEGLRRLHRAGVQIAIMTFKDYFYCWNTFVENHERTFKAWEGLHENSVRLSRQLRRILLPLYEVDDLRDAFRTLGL
Summary of the method: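 In this coupled qHTS, AID deaminates a FRET-labelled ssDNA substrate in the presence of UDG over 4 hr at room temperature. Compounds span up to 114 uM final.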

[11] = target: Calcium and integrin-binding protein 1 (Homo sapiens) (UniProt Q99828); assay: Validation qHTS for Identification of Calcium Integrin Binding protein 1 (CIB1) Competitor (AID 1508618)
Summary of the method: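 Displacement of FITC-alphaIIb peptide (100 nM) from CIB1-GST (1 uM) is monitored by polarization in quantitative HTS format; buffer carries 5 mM CaCl2 and 125 mM NaCl at pH 7.4, incubations are at room temperature.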

Papain (Carica papaya) = Papain (Carica papaya) (UniProt P00784); assay: Primary qHTS assay for inhibitors of the protease papain (AID 1645873);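 note: papain turnover of Z-FR-AMC read as the AMC fluorescence gain over 10 min; series mostly up to about 50 µM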
Sequence of Papain (Carica papaya) (P00784 whole entry, looked up): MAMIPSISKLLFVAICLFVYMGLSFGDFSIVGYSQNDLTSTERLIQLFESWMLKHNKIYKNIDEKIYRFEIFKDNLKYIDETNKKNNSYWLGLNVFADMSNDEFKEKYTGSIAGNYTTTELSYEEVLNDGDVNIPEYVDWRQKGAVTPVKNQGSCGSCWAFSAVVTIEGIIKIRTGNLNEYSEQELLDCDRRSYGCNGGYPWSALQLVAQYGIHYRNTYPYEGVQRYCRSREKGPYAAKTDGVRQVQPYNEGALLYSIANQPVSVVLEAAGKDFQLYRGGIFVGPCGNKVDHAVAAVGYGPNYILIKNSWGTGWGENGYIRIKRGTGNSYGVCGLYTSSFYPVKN

[12] = Counterscreen qHTS for small molecule stabilizers of the endoplasmic reticulum resident proteome: GLuc-NoTag assay (AID 1508627);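 note: SH-SY5Y cells given compound then 100 nM thapsigargin to empty ER calcium; series mostly up to about 76 µM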
Summary of the method: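 SH-SY5Y cells stably expressing constitutively secreted GLuc (no SERCaMP tag) were pre-incubated 5 h, treated with compound for 19 h, then 100 nM thapsigargin for 4 h at 37C; medium GLuc read by coelenterazine luminescence.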

[13] = Confirmatory qHTS for small molecule stabilizers of the endoplasmic reticulum resident proteome: Secreted ER Calcium Modulated Protein (SERCaMP) assay (AID 1508628);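 note: SH-SY5Y cells given compound 16 h then thapsigargin 100 nM for 4 h; series mostly up to about 76 µM; nearly all actives have a fitted effect of over 40% in size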
Summary of the method: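 We seeded SH-SY5Y-GLuc-SERCaMP cells, added compounds (three concentrations in the primary run, eleven up to 76.6 uM in confirmation), incubated 16 h, depleted ER calcium with thapsigargin, and read luciferase 4 h later.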

Measured: Potency

CC1=CC(=O)c2ccccc2C1=O
active: [6] 15.5 µM
inactive: [1] | [2] | [3] | [4] | [5]

CN1CCN(c2c(F)cc3c(=O)c(C(=O)O)cn(CCF)c3c2F)CC1
inactive: [1] | [2] | [3] | [5] | [7] | [6] | [8]

O=C(O)CCn1c2c(c3ccccc31)C[C@H](NS(=O)(=O)c1ccc(F)cc1)CC2
active: [8] 17.4 µM
inactive: [1] | [2] | [7] | [6]

CC(=O)[C@H]1CC[C@H]2[C@@H]3CCC4=CC(=O)CC[C@]4(C)[C@H]3CC[C@]12C
inactive: [9] | [10] | [3] | [11] | [4] | [5] | Papain (Carica papaya)

O=C(O)c1cn(C2CC2)c2cc(N3CCNCC3)c(F)cc2c1=O
inactive: [1] | [2] | [3] | [7]

CNCC[C@H](Oc1cccc2ccccc12)c1cccs1
inactive: [1] | [2] | [4] | [12] | [13] | [5] | [8]

COC(=O)Nc1nc2ccc(C(=O)c3ccccc3)cc2[nH]1
inactive: [1] | [5] | [6] | [8]
